In PubChem BioAssay AID1159580 (chemical genetic matrix, 2015):
The whole screen tested about 5,500 compounds, of which about 2,000 (36%) were called active. About 18% were inconclusive and are not listed. This is one part of the list. Values without a mark were called inactive. No stated cut-off is given here; in the data, active means normalized growth mostly below about 0.91 (no sharp cut-off); inconclusive means no clear call, values can overlap the other calls; inactive means mostly above about 0.92.

Experiment: chemical genetic growth profiling, strain panel (AID 1159580);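 further: tested at 20 µM; growth read once vehicle control cultures reached saturation at 30 °C; 1 = growth at the plate median or of vehicle wells; lower values mean less growth of the strain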
Details: S. cerevisiae deletion strains, growth OD

**Q.** Which results are given for `CC(=O)O[C@@H]1CC[C@@]2(C)C(CC[C@]3(C)C2CC=C2C4CC(C)(C)CC[C@]4(C(=O)O)CC[C@]23C)C1(C)C` (some centres not stated)?
**A.** normalized growth (locus YJR043C, strain POL32, hits give low values): 1.06; normalized growth (locus YJR066W, strain TOR1, hits give low values): 0.882; normalized growth (locus YKL009W, strain mrt4, hits give low values): 1.03; normalized growth (locus YKL068W, hits give low values): 1.02; normalized growth (locus YKL085W, strain MDH1 (second series), hits give low values): 1.04; normalized growth (locus YKL085W, strain MDH1, hits give low values): 1.04; normalized growth (locus YKL160W, strain elf1, hits give low values): 0.954; normalized growth (locus YKL190W, strain CNB1, hits give low values): 1.03; normalized growth (locus YKR001C, strain vps1, hits give low values): 1; normalized growth (locus YKR026C, strain gcn3, hits give low values): 1.01; normalized growth (locus YKR091W, strain srl3, hits give low values): 1; normalized growth (locus YLL001W, strain dnm1, hits give low values): 1.01; normalized growth (locus YLL026W, hits give low values): 1; normalized growth (locus YLL041C, strain sdh2, hits give low values): 0.996; normalized growth (locus YLR027C, strain aat2, hits give low values): 0.981; normalized growth (locus YLR039C, strain RIC1, hits give low values): 1.1; normalized growth (locus YLR058C, strain SHM2, hits give low values): 0.989; normalized growth (locus YLR102C, strain apc9, hits give low values): 0.981; normalized growth (locus YLR113W, strain HOG1, hits give low values): 0.975; normalized growth (locus YLR221C, strain rsa3, hits give low values): 0.954; normalized growth (locus YLR258W, strain gsy2, hits give low values): 0.98; normalized growth (locus YLR262C, strain YPT6 (second series), hits give low values): 0.886; normalized growth (locus YLR262C, strain YPT6, hits give low values): 1.14; normalized growth (locus YLR268W, strain sec22, hits give low values): 1.01; normalized growth (locus YLR320W, strain mms22, hits give low values): 0.968; normalized growth (locus YLR330W, strain CHS5, hits give low values): 1; normalized growth (locus YLR342W, strain FKS1 (second series), hits give low values): 1.05; normalized growth (locus YLR342W, strain FKS1, hits give low values): 0.919; normalized growth (locus YLR357W, strain rsc2, hits give low values): 0.893; normalized growth (locus YLR370C, strain arc18, hits give low values): 0.957; normalized growth (locus YLR371W, strain rom2, hits give low values): 0.991; normalized growth (locus YLR384C, strain iki3, hits give low values): 0.981; normalized growth (locus YLR418C, strain cdc73, hits give low values): 0.984; normalized growth (locus YML016C, strain PPZ1, hits give low values): 0.99; normalized growth (locus YML032C, strain rad52, hits give low values): 1.01; normalized growth (locus YML120C, strain ndi1, hits give low values): 0.999; normalized growth (locus YML124C, strain tub3, hits give low values): 0.99; normalized growth (locus YMR058W, strain fet3, hits give low values): 0.655 (active); normalized growth (locus YMR078C, strain ctf18, hits give low values): 0.977; normalized growth (locus YMR125W, strain sto1, hits give low values): 1.01; normalized growth (locus YMR129W, hits give low values): 1.01; normalized growth (locus YMR205C, strain PFK2, hits give low values): 0.991; normalized growth (locus YMR223W, strain ubp8, hits give low values): 0.985; normalized growth (locus YMR231W, strain pep5, hits give low values): 0.99; normalized growth (locus YMR263W, strain SAP30, hits give low values): 0.985; normalized growth (locus YMR307W, strain GAS1, hits give low values): 0.985; normalized growth (locus YNL067W, strain RPL9B, hits give low values): 0.973; normalized growth (locus YNL071W, strain lat1, hits give low values): 1.02; normalized growth (locus YNL153C, strain GIM3, hits give low values): 0.988; normalized growth (locus YNL183C, strain NPR1, hits give low values): 0.914; normalized growth (locus YNL209W, strain ssb2, hits give low values): 0.793 (active); normalized growth (locus YNL233W, strain BNI4, hits give low values): 0.991; normalized growth (locus YNL248C, strain rpa49, hits give low values): 1.03; normalized growth (locus YNL250W, strain rad50, hits give low values): 0.959; normalized growth (locus YNL271C, strain bni1, hits give low values): 0.981; normalized growth (locus YNL298W, strain CLA4, hits give low values): 0.995; normalized growth (locus YNL307C, strain MCK1, hits give low values): 0.985; normalized growth (locus YNL322C, strain KRE1 (second series), hits give low values): 0.988; normalized growth (locus YNR049C, strain mso1, hits give low values): 1.01; normalized growth (locus YNR052C, strain pop2, hits give low values): 0.985; normalized growth (locus YOL012C, strain htz1): 0.851; normalized growth (locus YOL147C, strain pex11, hits give low values): 1.01; normalized growth (locus YOR001W, strain rrp6, hits give low values): 1.02; normalized growth (locus YOR061W, strain CKA2, hits give low values): 1.04; normalized growth (locus YOR069W, strain VPS5, hits give low values): 0.989; normalized growth (locus YOR070C, strain gyp1, hits give low values): 0.986; normalized growth (locus YOR080W, strain dia2, hits give low values): 1; normalized growth (locus YOR083W, strain WHI5, hits give low values): 0.968; normalized growth (locus YOR106W, strain vam3, hits give low values): 0.852 (active); normalized growth (locus YOR136W, strain idh2, hits give low values): 0.979; normalized growth (locus YOR144C, strain elg1, hits give low values): 0.981; normalized growth (locus YOR184W, strain ser1, hits give low values): 1.05; normalized growth (locus YOR231W, strain MKK1, hits give low values): 0.966; normalized growth (locus YOR265W, strain rbl2, hits give low values): 0.984; normalized growth (locus YOR270C, strain vph1, hits give low values): 0.946; normalized growth (locus YOR290C, strain snf2, hits give low values): 0.983; normalized growth (locus YOR316C, strain cot1, hits give low values): 0.98; normalized growth (locus YPL051W, strain arl3, hits give low values): 0.833 (active); normalized growth (locus YPL078C, strain atp4, hits give low values): 0.992; normalized growth (locus YPL106C, strain sse1, hits give low values): 0.923; normalized growth (locus YPL240C, strain hsp82, hits give low values): 0.985; normalized growth (locus YPL256C, strain CLN2, hits give low values): 0.982; normalized growth (locus YPR119W, strain clb2, hits give low values): 0.981; normalized growth (locus YPR141C, strain kar3, hits give low values): 0.982; normalized growth (locus YPR163C, strain tif3, hits give low values): 0.991; normalized growth (locus YPR167C, strain met16, hits give low values): 0.987; normalized growth (strain wtn01, hits give low values): 1.03
